Source: PubChem BioAssay
ERK AVP block = blocks ERK signaling stimulated by vasopressin. HEK293-V1b, vasopressin-stimulated pERK AlphaScreen. Potency, µM (top dose mostly 57.5 µM), inactives show at the top dose activity, negative = inhibition, most hits filed as inhibitors. 72,000 compounds, 0.99% hits. AID 995; further: on the % scale 0 is the no-effect control and ±100 the full control effect; nearly all actives have a fitted effect of over 55% in size
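V1b-HEK293 cells; cpd 30 min 37C; 25 nM vasopressin 5 min; lyse 10 min; AlphaScreen beads 5 hr RT. Normalized to DMSO basal and 25 nM vasopressin; AC50 by Hill fit.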
CRE-bla Fsk = alters forskolin-stimulated CRE reporter signaling in CHO cells. CHO CRE-bla reporter (cAMP response element driving beta-lactamase), forskolin EC10, beta-lactamase ratio. 71,000 compounds, 2.5% hits. Potency, µM (series often up to 38.2 µM), inactives show at the top dose activity change, negative = inhibition, actives largely listed as activators; active means well fitted activation curve with a large enough effect in the signal ratio, with a control signal flat, not every such curve was filed as active; inconclusive means small, poorly fitted or top-dose-only effect, or effect the other way, or a change in a side signal; the % refers to the signal ratio; further: % of control where 0% means no effect
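qHTS titration format; CRE-bla CHO reporter; stimulus EC10 NKH 477, a water-soluble forskolin. Read: CCF4 460/530 nm ratio. Potency expressed as AC50 for activators or inhibitors.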
HEK293 cAMP cs = raises cAMP in parental HEK293 cells, TSHR agonist counter-screen; Potency, µM (titrated, usually from 57.1 µM), for the others: at the top dose activation, usual class: activators; 73,000 compounds, 2.5% hits; parental HEK293 CNG cAMP sensor, membrane potential fluorescence; further: % of control where 0% means no effect; nearly all actives have a fitted effect of over 55% in size
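Parental HEK 293 cells stably expressing a modified CNG channel (no TSHR) report cAMP rise as membrane depolarization. Membrane potential dye with 100 uM RO 20-1724 was loaded for 60 min at room temperature, then compound added for 30 min; fluorescence read at 590 nm.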
TSHR ag = TSH receptor (human) agonism. HEK293-CNG-TSHR cells (CNG channel as cAMP sensor), membrane potential dye, cAMP. Potency, µM (doses to about 57.1 µM), without a hit: at the top dose activation, usual class: activators. 73,000 compounds, 0.48% hits. AID 926; active means well fitted activation curve with a large enough effect in the main read-out, with a control signal flat, not every such curve was filed as active; inconclusive means small, poorly fitted or top-dose-only effect, or a change in a side signal; inactive means no such curve, though single readings can be large or run the other way; % of control where 0% means no effect;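 further: the control signal comes from parental cells without the receptor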
Target sequence (P16473 whole entry, looked up): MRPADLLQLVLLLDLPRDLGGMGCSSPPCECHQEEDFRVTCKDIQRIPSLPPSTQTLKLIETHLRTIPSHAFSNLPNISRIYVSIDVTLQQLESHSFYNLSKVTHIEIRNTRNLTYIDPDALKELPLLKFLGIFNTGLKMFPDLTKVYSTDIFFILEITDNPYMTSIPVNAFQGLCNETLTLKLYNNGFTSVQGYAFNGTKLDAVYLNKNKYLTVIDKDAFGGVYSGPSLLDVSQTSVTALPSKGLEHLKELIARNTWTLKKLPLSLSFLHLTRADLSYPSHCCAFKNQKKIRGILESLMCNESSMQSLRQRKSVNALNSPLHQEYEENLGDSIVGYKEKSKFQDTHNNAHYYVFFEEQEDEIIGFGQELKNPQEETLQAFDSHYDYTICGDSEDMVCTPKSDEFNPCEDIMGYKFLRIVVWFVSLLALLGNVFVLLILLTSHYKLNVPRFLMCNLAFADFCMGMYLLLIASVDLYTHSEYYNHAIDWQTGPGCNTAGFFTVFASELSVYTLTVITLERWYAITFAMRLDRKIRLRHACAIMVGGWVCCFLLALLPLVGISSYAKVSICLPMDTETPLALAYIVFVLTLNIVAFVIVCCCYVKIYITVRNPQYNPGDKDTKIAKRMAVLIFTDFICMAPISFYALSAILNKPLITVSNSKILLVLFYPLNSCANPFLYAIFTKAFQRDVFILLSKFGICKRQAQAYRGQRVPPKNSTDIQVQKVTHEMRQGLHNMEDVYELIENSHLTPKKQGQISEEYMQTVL
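cAMP rise detected as CNG-channel membrane depolarization by fluorescent dye (emission 590 nm), 30 min after compound, following 60 min dye loading containing 100 uM RO 20-1724 at room temperature. Cells: TSHR/CNG HEK 293, with parental CNG HEK 293 as control.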
Tau fil binding = binds recombinant human tau filaments. Potency, µM (top dose mostly 57.1 µM), for inactives: at the top dose activity change, negative = inhibition. AID 596. recombinant tau filaments, thioflavin S fluorescence, 15 h; filaments grown with octadecylsulfate alongside compound. 71,000 compounds, 2% hits;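 further: on the % scale 0 is the no-effect control and ±100 the full control effect; actives lower thioflavin S fluorescence by blocking filaments or displacing dye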
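His-tagged recombinant human tau (exons 2, 3, 10; 1 uM final) fibrillized with 30 uM sodium octadecylsulfate, 15 h at 37 C, in pH 7.4 HEPES buffer with 10 uM thioflavine S and 5 mM DTT. Reduced ThS fluorescence (450/510 nm) marks activity.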
* hit, by the source's call; [ ] = another dose, or the depositor's remark. The list is not random: actives were taken first. Their share in the collection is about 7.4%. Unless noted, the call rests on the fitted dose curve; in most records, active means well fitted curve in the direction sought with a large enough effect; inconclusive means small, poorly fitted or top-dose-only effect, or another doubt; inactive means no such curve, though single readings can be large; an effect the other way counts as inactive or inconclusive. Potency means the concentration at half of the fitted maximal effect.

Results for CC(=O)N1CCC2(CC1)CCN(c1ccccn1)CC2 ?
ERK AVP block: -12%; CRE-bla Fsk: -5%; HEK293 cAMP cs: -4%; TSHR ag: 1%; Tau fil binding: 0%

What do the screens show for `Cc1cc2ccccc2n1CCNC(=O)COc1ccccc1`?
CRE-bla Fsk: 10µM*; HEK293 cAMP cs: -2%; TSHR ag: -9%; Tau fil binding: 6%

What do the screens show for `COC(=O)c1ccc(COC(=O)C23CC4CC(CC(O)(C4)C2)C3)o1`?
ERK AVP block: 1%; CRE-bla Fsk: 4%; HEK293 cAMP cs: 7%; TSHR ag: 25µM*; Tau fil binding: 0%

Results for CC(=O)c1cccc(NC(=O)Nc2cc3sccc3n2C)c1 ?
ERK AVP block: inconclusive; CRE-bla Fsk: -6%; HEK293 cAMP cs: 1%; TSHR ag: -8%; Tau fil binding: 3.2µM*

What do the screens show for `Cn1c(N)c(S(=O)(=O)c2ccc(Br)cc2)c2nc3ccccc3nc21`?
ERK AVP block: inconclusive; CRE-bla Fsk: 16µM*; HEK293 cAMP cs: -30%; TSHR ag: inconclusive; Tau fil binding: 84%

Results for C=CCn1c2ccccc2c2nnc(SCC(=O)NC(C(=O)OC)C(C)C)nc21 (configuration not stated) ?
ERK AVP block: 15%; CRE-bla Fsk: 5µM*; HEK293 cAMP cs: -2%; TSHR ag: 13%; Tau fil binding: 8%

Results for CC1CN(c2nc3ccccc3nc2C(C#N)C(=O)NCc2ccc3c(c2)OCO3)CC(C)O1 (configuration not stated) ?
ERK AVP block: 6%; CRE-bla Fsk: inconclusive; HEK293 cAMP cs: 12%; Tau fil binding: -20%

Results for COC(=O)CC[C@@H](C)[C@H]1CC[C@H]2[C@H]3CC[C@H]4C[C@@H]5CC[C@@]4(C)C3(O5)[C@@H](Br)[C@@H](Br)[C@@]12C ?
ERK AVP block: 0%[11.5 µM]; CRE-bla Fsk: 10%[7.6 µM]; HEK293 cAMP cs: 5%[11.4 µM]; TSHR ag: -1%[11.4 µM]; Tau fil binding: -2%[11.4 µM]

Results for COc1ccc(CNC(=O)c2cc3c(=O)n4ccccc4nc3n(Cc3cccnc3)c2=N)cc1 ?
ERK AVP block: 13%; CRE-bla Fsk: inconclusive; HEK293 cAMP cs: -3%; TSHR ag: -40%; Tau fil binding: 107%

How did CC(=O)OC[C@H]1O[C@@H](CCO/N=C2/[C@H]3O[C@@H]3[C@@H](O)[C@H]3[C@H]2CCn2c(=O)n(-c4ccccc4)c(=O)n23)C=C[C@@H]1OC(C)=O do in these assays?
ERK AVP block: -9%[11.5 µM]; HEK293 cAMP cs: -4%[11.4 µM]; TSHR ag: -5%[11.4 µM]

Results for N#CC(=C1CCCC1)c1nc(-c2ccccc2O)cs1 ?
ERK AVP block: 2%; CRE-bla Fsk: 3%; HEK293 cAMP cs: inconclusive; TSHR ag: inconclusive; Tau fil binding: 13µM*

Results for CCOC(=O)C1=C(C)OC(N)=C(C#N)C1c1ccsc1 (configuration not stated) ?
ERK AVP block: -16%; CRE-bla Fsk: -8%; HEK293 cAMP cs: 20µM*; TSHR ag: inconclusive; Tau fil binding: 25%

Results for O=C(NC1=NCCS1)c1ccc2c(c1)C(=O)N(Cc1ccco1)C2=O ?
ERK AVP block: -13%; CRE-bla Fsk: inconclusive; HEK293 cAMP cs: 0%; TSHR ag: 24%; Tau fil binding: 0%

How did COc1ccc(C)cc1NC(=O)C1CCCN1S(=O)(=O)c1ccc2c(c1)CCC(=O)N2 (configuration not stated) do in these assays?
ERK AVP block: inconclusive; CRE-bla Fsk: 10%; HEK293 cAMP cs: -4%; TSHR ag: -8%; Tau fil binding: 25µM*

Results for CCCSc1nc2c(cnn2-c2ccccc2)c(=O)[nH]1 ?
CRE-bla Fsk: -1%; HEK293 cAMP cs: inconclusive; TSHR ag: inconclusive; Tau fil binding: -12%

How did COc1cc2c(C#N)c(N3CCN(c4ccccc4OC)CC3)nc(N)c2c(N)n1 do in these assays?
ERK AVP block: 25µM*; CRE-bla Fsk: inconclusive; HEK293 cAMP cs: -7%; TSHR ag: -10%; Tau fil binding: -11%

How did CC(=O)O[C@@H]1CC[C@]2(C)C(=C[C@@H]([C@@H]3C=C4C[C@@H](OC(C)=O)CC[C@]4(C)C4=C3[C@H]3C[C@@H]5O[C@@]6(CC[C@H](C)CO6)[C@@H](C)[C@@H]5[C@@]3(C)CC4)C3=C2CC[C@@]2(C)[C@H]4[C@@H](C)[C@]5(CC[C@H](C)CO5)O[C@@H]4C[C@H]32)C1 do in these assays?
ERK AVP block: 16%[11.5 µM]; CRE-bla Fsk: -7%[7.6 µM]; HEK293 cAMP cs: 3%[11.4 µM]; TSHR ag: 2%[11.4 µM]; Tau fil binding: 6%[11.4 µM]

How did COc1cc(-c2cc(C(=O)N3CCN(c4ccccn4)CC3)c3ccccc3n2)cc(OC)c1OC do in these assays?
ERK AVP block: 15%; CRE-bla Fsk: 24%; HEK293 cAMP cs: 0%; TSHR ag: 15%[11.4 µM]; Tau fil binding: 9%
